hgDAF-12 ag – H. glycines DAF-12 receptor agonists, primary screen, cell-based, luminescence, HEK293, GAL4 fusion, UAS-luciferase; HEK293 GAL4-hgDAF12 UAS-luciferase reporter, agonist luminescence; normalized to butyrate control; activation, % at 6.8 µM; 370,000 compounds, 1.8% hits;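 active = activation above a cutoff set at the mean of all screened compounds plus 3 SD, cut at about 10% in these data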;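 also: 0% = DMSO wells and 100% = sodium butyrate wells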
ssDAF12 agonist – S. stercoralis DAF-12 nuclear receptor activators, primary screen, cell-based, luminescence, HEK293, GRIP1 co-expression, lit1-tk-luc; Nuclear hormone receptor DAF-12 (Strongyloides stercoralis); HEK293 ssDAF-12/GRIP1 lit1-tk-luc reporter; % of 3 µM dafachronic acid response; activation, % at 6.8 µM; 370,000 compounds, 1% hits;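 active = activation above the mean over all tested compounds plus 3 SD, cut at about 0.9% in these data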;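 also: 0% = DMSO-only wells and 100% = 3 µM delta7-dafachronic acid wells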
DAX1 inh-1 – DAX1 (NR0B1) inhibitors, primary screen, cell-based, HEK293, Gal4-DAX1, luciferase luminescence. Nuclear receptor subfamily 0 group B member 1 (Homo sapiens), P51843. HEK293 Gal4-DAX1 luciferase reporter. inhibition, % at 6.75 µM. 340,000 compounds, 0.99% hits;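 active = inhibition above the mean over all tested compounds plus 3 SD, cut at about 4.2% in these data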;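 also: 0% = DAX1-transfected cells with DMSO and 100% = empty-vector control cells with DMSO; inhibition shows as a rise in luminescence from relieved DAX1 repression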
Target sequence (P51843 207-470 limits assumed): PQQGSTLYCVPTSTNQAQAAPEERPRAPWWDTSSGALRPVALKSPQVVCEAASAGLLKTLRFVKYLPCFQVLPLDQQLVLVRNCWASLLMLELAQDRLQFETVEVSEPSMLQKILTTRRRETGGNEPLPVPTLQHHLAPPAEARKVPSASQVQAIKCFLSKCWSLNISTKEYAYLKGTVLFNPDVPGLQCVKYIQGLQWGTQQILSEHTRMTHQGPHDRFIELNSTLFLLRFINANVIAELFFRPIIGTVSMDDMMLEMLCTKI
hcDAF12 agonist – H. contortus DAF-12 nuclear receptor activators, primary screen, cell-based, luminescence, HEK293, lit1-tk-luc reporter | activation, % at 6.8 µM | HEK293 hcDAF-12 lit1-tk-luc reporter; 0% DMSO, 100% Δ7-dafachronic acid | AID 652067, 2013 | 370,000 compounds, 1.4% hits;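 active = activation above the mean of all tested compounds plus 3 SD, cut at about 5.5% in these data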;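 also: 100% = response to 3 µM Δ7-dafachronic acid high control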
DAX1 inh-2 – DAX1 (NR0B1) inhibitors on StAR promoter, primary screen, cell-based, luminescence, SF-1 (NR5A1), full-length DAX-1 | HEK293T StAR-luciferase reporter, SF-1/DAX-1 repression relief | inhibition, % at 6.8 µM | 370,000 compounds, 1.1% hits;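 active = inhibition above the mean over all tested compounds plus 3 SD, cut at about 3.6% in these data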;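 also: 0% = DAX-1 cells with DMSO and 100% = cells lacking DAX-1 with DMSO; higher inhibition means more luminescence from relief of DAX-1 repression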
* marks the source's active call; other numbers are inactive results; / = no result given. Hits are enriched below; roughly 4.1% of the tested compounds scored in any of these assays.

SMILES | hgDAF-12 ag | ssDAF12 agonist | DAX1 inh-1 | hcDAF12 agonist | DAX1 inh-2
CCc1ccc(-c2nc(CS(=O)CC(=O)NC3CC3)c(C)o2)cc1 (stereo not given) | 1.2 | -0.8 | 1.1 | 1.0 | -0.2
Cc1cnc(NC(=O)CC2CCCC2)s1 | 10.5* | -0.9 | 4.2 | 3.2 | 2.6
Fc1ccccc1-c1n[nH]c(=S)n1N=Cc1cccc(OCc2ccccc2)c1 | 0.5 | -1.2 | / | -4.2 | -2.0
Cc1cc(N=Nc2c(O)c3ccccc3[nH]c2=O)ccc1N=Nc1ccc(C(=O)N(C)C)cc1 | 3.0 | 0.1 | 1.1 | 4.0 | -0.1
CCCc1cc(=O)n2[nH]c(-c3ccc(Br)cc3)cc2n1 | 5.7 | 1.1* | 1.2 | 5.6* | 2.1
C=CCn1c(N)cc(=O)nc1SCC(=O)Nc1ccc(C(=O)OCC)cc1 | 1.7 | -0.2 | 5.8* | -1.2 | -0.5
Cc1cc(C)cc(C(=O)NCCCc2ccccc2)c1 | -2.9 | -1.5 | 0.7 | -2.7 | -0.4
CC(C)c1ccc(CNNC(=O)c2ccccc2)cc1 | 7.7 | -0.8 | 0.5 | 2.6 | 0.3
O=C(c1ccccc1)c1ncc(C(F)(F)F)cc1Cl | 2.4 | -1.1 | 0.4 | -0.9 | -0.1
COc1ccc(C)cc1NC(=O)c1cc2ccccc2o1 | 4.8 | 1.6* | 1.7 | 6.0* | 0.3
O=C(CSc1nc2ccccc2c(=O)n1NC(=O)c1ccccc1)c1ccc(Cl)cc1 | 12.2* | 0.4 | 3.2 | 3.2 | 2.8
Cc1ccc(-c2nc(-c3ccccn3)sc2CC(=O)O)cc1 | 6.0 | -1.1 | -0.1 | -1.4 | 0.0
CC(=Nc1ccccc1)C1=C(O)CCCC1=O | -1.1 | -0.8 | 5.2* | 0.6 | 0.0
COC(=O)[C@]12C[C@H](CC(=O)N3CCC(c4ccccc4)CC3)C(=O)N(Cc3ccco3)C1=C[C@H](C(C)(C)C)O[C@@H]2C | 3.9 | -1.5 | / | 0.1 | -1.4
CN(C)/C=N/c1nc(-c2ccc3c(c2)OCO3)cs1 | 11.0* | -0.7 | 1.3 | 2.5 | 2.6
Cc1cc(/C=N/NC(=O)c2cccc(F)c2)c(C)n1-c1ccccc1 | 11.0* | 0.4 | 4.5* | 2.1 | 1.9
O=C(NCCS(=O)(=O)NCCCc1ccccc1)c1ccccc1 | -0.2 | -0.6 | 1.8 | -0.7 | 0.5
Cc1ccc(NC(=O)Nc2cccs2)cc1 | 10.7* | -0.1 | 0.4 | 5.4 | 1.4
Cc1ccc2cn[nH]c2c1[N+](=O)[O-] | 0.8 | -0.1 | 4.9* | 5.6* | 0.5
COc1ccc(-n2c(Cc3cccs3)nnc2SCC(=O)Nc2ccc(OCc3ccccc3)cc2)cc1 | 1.5 | -1.9 | / | 0.7 | -2.8
CC1S/C(=N/N=C2CCC(C(C)(C)C)CC2)NC1=O (stereo not given) | 12.1* | 0.1 | 2.8 | 2.2 | 2.4
COC(=O)C1=C(C)N(C)C(=NCc2ccccc2C(F)(F)F)NC1c1cccc(F)c1 (stereo not given) | 2.0 | -1.7 | / | 2.1 | -1.0
Cc1ccccc1CN1CCCCC(NC(=O)C2CCCCC2)C1=O (stereo not given) | -1.0 | -1.0 | / | -3.1 | -1.6
C=CCNC(=O)CN(C(=O)c1ccncn1)c1cccc(Br)c1 | -2.7 | -0.9 | / | -2.9 | 0.2
O=C(c1cc(COc2ccc(F)cc2Cl)on1)N1CCCCCC1 | 9.2 | 0.7 | 1.6 | 4.5 | 3.0
SMILES | hgDAF-12 ag | ssDAF12 agonist | DAX1 inh-1 | hcDAF12 agonist | DAX1 inh-2
C/C(=N\Nc1nc2c(s1)CCCC2)c1ccc(Cl)cc1 | 5.8 | -0.1 | 2.0 | 6.3* | 0.5
Cn1c2ccccc2c2cc(C(=O)NNC(=O)CCl)sc21 | -2.2 | -0.9 | -2.0 | 6.2* | -2.5
COc1ccc(C(=O)c2c[nH]c3ccccc23)cc1 | 11.5* | 0.9 | 2.1 | 3.7 | 3.2
Cc1cc(NC(=O)CCc2c[nH]c3ccccc23)ccc1Nc1cccnc1 | -0.8 | -1.3 | / | -0.7 | -1.5
COc1ccc(CCN2CC(C(=O)Nc3ccccc3F)CC2=O)cc1OC (stereo not given) | -0.9 | -0.5 | 4.6* | -0.8 | -0.9
O=C(Nc1ccccc1)c1cnc2n(c1=O)CCS2 | 10.0 | -0.1 | 0.4 | 6.1* | 2.3
CC(C)=CCC/C(C)=C/C[C@]12C[C@H](C(=O)O)N(C(=O)OC(C)(C)C)[C@@H]1N(C(=O)OC(C)(C)C)c1ccccc12 | -3.5 | -0.6 | / | 1.8 | /
CCCCN1C(=O)N2CCc3ccccc3C2CS1(=O)=O (stereo not given) | 3.4 | -0.8 | / | 0.9 | 0.1
COc1ccc(-c2nnn(CC(=O)N(CCCN3CCOCC3)C(C(=O)NC3CCCC3)c3ccco3)n2)cc1 (stereo not given) | -2.4 | -1.1 | 5.2* | -0.9 | -0.2
O=C(NCc1ccc(Cl)cc1)c1ccncc1 | 0.6 | -0.3 | -0.8 | -1.3 | -0.2
COc1ccc(CNC(=O)c2cccc(N3CCCC3=O)c2)cc1 | 1.7 | 1.2* | 0.2 | -1.7 | 0.3
O=C(NO)c1ccccc1O | -1.6 | -0.9 | -0.7 | 1.4 | 0.1
Cc1ccc2oc(=O)c3cc(C(=O)NCc4ccco4)sc3c2c1 | -1.7 | -1.6 | 6.1* | 1.6 | -0.6
CCc1c(C)sc(NC(=S)N2CCN(CC)CC2)c1C(=O)OC | 1.2 | -1.7 | 5.2* | -2.2 | -0.2
N#CCOc1ccccc1/C=C/c1nc2ccccc2c(=O)[nH]1 | 4.8 | -1.1 | -0.1 | 0.5 | 0.5
CC(=O)Nc1ccc(-c2csc(Nc3cccc(C)n3)n2)cc1 | 11.3* | -0.4 | 2.7 | 0.9 | 2.5
Cc1ccc(NC(=O)Nc2cccs2)nc1 | 9.1 | -0.4 | 2.4 | 0.1 | 0.5
O=C(N/N=C/c1ccco1)c1[nH]ncc1Br | 7.2 | 0.3 | 7.1* | 0.6 | 2.7
CCn1c(SCc2ccccc2Cl)nnc1-c1ccccc1OC | -2.2 | -0.7 | / | -3.3 | -0.8
CN(C)c1ccc(NC(=O)CN2CCc3ccccc3C2)cc1 | 4.8 | 0.2 | 0.1 | 5.7* | 0.5
COc1cccc(-c2ccc(SCc3ccccn3)nn2)c1 | 11.8* | 0.5 | 0.5 | 2.0 | 2.5
COCCN1CCc2c(C)nc3c(-c4ccc(OC)c(OC)c4)cnn3c21 | -2.1 | -1.3 | 0.4 | -1.2 | 0.3
Cc1[nH]c2ccccc2c1CC(=O)Nc1ccc(N(C)c2cccnc2)c(-c2cccc(Cl)c2)c1 | 0.1 | -1.3 | / | 4.1 | 0.8
CN(C)c1ccc(N/C=C/C(=O)c2ccco2)cc1 | 3.9 | -0.2 | 4.3* | 1.3 | 0.8
